About 83,000 compounds went through this panel and 20% of them were active in at least one assay; those are over-represented in the sample as a whole.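 Note: values are percent growth. 100 is the growth of untreated cells, values between 100 and 0 indicate rising inhibition; between -100 and 0 indicates cell death.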 A number with no mark means an inactive call. The source made the active and inactive calls. Rule for the calls: active = growth percent below 10; inactive = the rest.

Holding throughout (assay): NCI-60 one-dose screen, 48 h (100 = growth as untreated, 0 = no growth, -100 = all killed)
Common to all, as to details: 10 µM unless noted

Test [1] relates to DU-145 prostate.
The test system of test [2] is K-562 leukemia.
Test [3] has as its system MALME-3M melanoma.
Test [4] relates to MDA-MB-231 breast.
The test system of test [5] is RXF 393 renal.
Test [6] has as its system SF-268 CNS.
For test [7], the system named is SF-295 CNS.
Test [8] has as its system SF-539 CNS.
Test [9] relates to UACC-257 melanoma.
Test [10] deals with M14 melanoma.
Test [11] relates to HCT-15 colon.
The test system of test [12] is HT29 colon.
Test [13] concerns SNB-75 CNS.
The subject of test [14] is SNB-19 CNS.
Test [15] deals with U251 CNS.
Test [16] has as its system PC-3 prostate.
Test [17] deals with SK-MEL-5 melanoma.
Test [18] relates to UACC-62 melanoma.
Test [19] deals with LOX IMVI melanoma.
The test system of test [20] is SK-MEL-28 melanoma.

As to `O=C(NCCN1CCCC1)n1cc(-c2ccncc2)c(-c2cc(O)cc(Cl)c2)n1`, the growth is 104% in test [1]; 82% in test [2]; 9.44% (active) in test [3]; 80.8% in test [4]; 75.5% in [5]; 92.6% in test [6]. The growth was 125% in test [7]; 77.9% in [8]; 43.4% in [9]; 25.4% in test [10]; 88.6% in test [11]; 90.1% in test [12]. The growth in [13] was 110%; in test [14], 98.5%; in [15], 82.9%; in test [16], 103%; in [17], 62.9%; in test [18], 34.6%. Moreover, the growth in test [19] was 79.7%; in [20], 36.7%.
As to `COC(=O)C(Br)(C(=O)OC)C(Br)C(Br)C(Br)c1ccccc1` (stereo not given), the growth in test [1] is 89.3%; in [2], 19.9%; in test [3] it was 47.5%; in test [4] it was 89%; in test [5], -20.8% (active); in test [6] it was 101%. The growth in test [7] was 114%; in [8], 26.6%; in test [9], 56.4%; in [10], 44.2%; in [11] it was -37.8% (active); in test [12] it was 32.3%. Also, the growth in test [13] is 92.4%; in [14], 98.6%; in [15], 81.5%; in test [16], 93.3%; in [17], 98.4%; in [18], 60.2%. Also, the growth in test [19] is 9.1% (active); in [20] it was 108%.
Turning to `ClC1(Cl)C2CCCCCCC21` (stereo not given), the growth is 121% in test [1]; 97.8% in test [2]; 107% in test [3]; 122% in [4]; 117% in [5]; 112% in test [6]. The growth in test [7] is 101%; in test [8] it was 117%; in test [9], 106%; in [10], 98.7%; in test [11], 107%; in test [12], 97.5%. Further, the growth is 97.2% in test [13]; 99.6% in test [14]; 109% in [15]; 98.7% in test [16]; 110% in [17]; 103% in test [18]. In addition, the results for the growth in [19] and in test [20] were 108% and 107%, respectively.
On to `Cc1cccc(/C=N/n2c(-c3ccc(Cl)cc3)nc3c(Br)cc(Br)cc3c2=O)c1`, for which the growth in test [1] was 66.2%; in test [2] it was 65.7%; in test [3] it was 70%; in test [4], 44.9%; in test [5], 61.3%; in test [6], 69.9%. In addition, the growth is 35.4% in [7]; 70% in test [8]; 76.3% in test [9]; 60.4% in [10]; 70.5% in [11]; 67.9% in test [12]. For the same molecule, the growth in [13] was 45.9%; in [14], 62%; in test [15], 43%; in test [16], 21.4%; in test [17], 38.5%; in test [18], 35.5%. In addition, the growth in test [19] was 52.6%; in [20], 60.7%.
As to `COc1ccc(-c2cc(-c3cn(-c4cccc(Cl)c4)nc3-c3ccc(OC)cc3)[nH]c(=S)n2)cc1`, the growth was 50.1% in [1]; 101% in test [2]; 90.9% in test [3]; 67.7% in [4]; 102% in test [5]; 70.6% in test [6]. The growth in [7] is 93%; in [8], 92.2%; in test [9], 71.5%; in test [10], 92%; in [11], 95.4%; in test [12], 20.6%. Besides, the growth in test [13] is 102%; in test [14] it was 81.6%; in test [15], 72.6%; in test [16] it was 67.3%; in test [17], 88.5%; in test [18], 88%. Moreover, the growth was 7.63% (active) in test [19] and 95.5% in test [20].
On to `COc1ccc2c(c1)N(Cc1ccc(Cl)cc1)CCC2N1CCCC1=O` (stereo not given), for which the growth in [1] is 43.9%; in [2] it was 47.4%; in test [3] it was 39.8%; in [4] it was 61.8%; in test [5], 39.4%; in [6], 59.2%. Also, the growth in test [7] was 28.3%; in [8], 48.5%; in [9], 63.6%; in test [10] it was 60.9%; in [11], 33.5%; in test [12] it was 45.5%. Also, the growth in [13] was 27.1%; in [14] it was 54.7%; in test [15] it was 39.1%; in test [16] it was 24%; in test [17], 24.7%; in test [18], 42.1%. For the same molecule, the growth in test [19] is 30.3%; in test [20], 63.5%.
As to `CCOC(=O)C#Cc1c(C(=O)OCC)nnn1[C@@H]1O[C@H](COC(C)=O)[C@@H](OC(C)=O)[C@H]1OC(C)=O`, the growth in test [1] was 100%; in [2], 28.5%; in [3] it was 101%; in test [4], 107%; in [5], 70.2%; in [6], 97.8%. In addition, the growth in test [7] is 103%; in test [8], 101%; in test [9], 64.3%; in test [10], 92.1%; in test [11] it was 44%; in test [12], 88.9%. The growth was 95.5% in [13]; 93% in test [14]; 100% in [15]; 102% in [16]; 96.6% in [17]; 93.1% in test [18]. Further, the figures for the growth in test [19] and in [20] were 85.8% and 107%, respectively.
`CCOC(=O)C1C(=O)C=C(c2cc(OC)c(OC)c(OC)c2)CC1c1sc(N(C)Cc2ccccc2)nc1Cl` (stereo not given): the growth in [1] is 106%; in [2] it was 66.4%; in [3] it was 104%; in [4] it was 82.9%; in [5] it was 81.5%; in test [6], 73.6%. Besides, the growth in test [7] is 89.3%; in test [8], 95.6%; in test [9] it was 90.4%; in [10] it was 92%; in test [11], 92.1%; in [12], 90.7%. In addition, the growth was 79.6% in test [13]; 77.5% in test [14]; 87.8% in test [15]; 64% in test [16]; 72.7% in test [17]; 64.7% in [18]. The results for the growth in test [19] and in [20] were 94% and 115%, respectively.

(Values after PubChem BioAssay (NCI).)
